Laboratory results reported in ChEMBL document CHEMBL4513216, “Probing the Open Global Health Chemical Diversity Library for Multistage-Active Starting Points for Next-Generation Antimalarials” (ACS Infect Dis, 2020).
Hit rate of the full screen: of about 69,000 compounds, about 8,600 (12%) showed an effect of 50% or more. For the sample, strong results were picked, then their nearest neighbours and some compounds at random.

test system: Plasmodium berghei; experiment: Screen against P. berghei liver stage (PbLuc), transformed with Luciferase, at 10uM; type: functional, HepG2; conditions: tested at 10 uM

| Compound | INHIBITION [%] |
| --- | --- |
| CC(=O)N1CCc2ccc(NC(=O)c3cn(C)nn3)cc2C1 | 24.2 |
| Cc1ccc(CN2CCC3(CC2)CC3CN(C)Cc2cccnc2)o1 (stereo not given) | -24.9 |
| Cc1ccc(N2CCCN(C(=O)CC3CCCO3)CC2)nn1 (stereo not given) | 35.3 |
| COC1[C@@H]2CC[C@H]1CN(c1nc(C)nc3ccsc13)C2 (stereo not given in full) | 43 |
| c1ccc(COC[C@@]23CCC[C@@H]2CN(Cc2ccccn2)C3)nc1 | -7.94 |
| CC(C)Oc1ncccc1CNC(=O)N1CCC1c1ccccc1 (stereo not given) | 52 |
| CCSCCC(C)N(C)C(=O)c1ccc(C)o1 (stereo not given) | 85.2 |
| Cc1cc(C(=O)NCC(c2ccccc2Cl)N2CCOCC2)on1 (stereo not given) | 1.7 |
| Cc1cnn(CC2CN(Cc3nc(-c4ccccn4)no3)CCO2)c1 (stereo not given) | 21.6 |
| N#Cc1cccnc1OC1CCNCC1 | 5.58 |
| O=C(C1CCOCC1)N1C[C@H]2CC(OCc3ccccc3)C[C@H]2C1 (stereo not given in full) | -25.3 |
| CCOCCC1(C(=O)N2CCCC(c3ncc[nH]3)C2)CCCC1 (stereo not given) | 72 |
| CCc1cnc(N2CC[C@H]3[C@@H]2CCC(=O)N3c2cccnc2)nc1 | -24.1 |
| O=C(NCCn1ccnc1)N1CCCC1c1ccc2c(c1)OCCO2 (stereo not given) | -1.25 |
| NC(=O)CCSc1ccccc1NCc1ccc(Cl)s1 | 75.7 |
| CCCN(CCOC)C(=O)c1cc(Cn2c(C)nc3ccccc32)[nH]n1 | 65.7 |
| Cc1cc(C)n(C2CCN(c3ncnc4c3CCNCC4)C2)n1 (stereo not given) | 42.1 |
| CCS(=O)(=O)N1CCc2c(CN(C)Cc3ccco3)cncc2C1 | 20.2 |
| CCc1noc(C2CCCCN2C(=O)c2sccc2C)n1 (stereo not given) | 40.8 |
| Cc1cccc(CN2CC3(CCN(C4CCOC4)CC3)OCC2=O)n1 (stereo not given) | 5.56 |
| COc1ccccc1C(O)CNC(=O)Nc1cccnc1OC (stereo not given) | -13.5 |
| CCc1nnc(CN2CCN(C(C)=O)CC2)o1 | 9.65 |
| CNC(=O)CN(C)C(=O)c1cc2ccccc2cc1OC | 45.2 |
| CS(=O)(=O)N[C@@H]1CN(Cc2ccccc2)C[C@H]1O | 22.8 |
| CCO[C@H]1CO[C@@]2(CCCN(S(=O)(=O)c3cccnc3)C2)C1 | 34.6 |
| COc1ccc(Cl)cc1NC(=O)CN1CCc2nc(NC(C)=O)sc2C1 | 30.2 |
| O=C(C1CCC2(CCN(c3ncccn3)CC2)CO1)N1CCCC1 (stereo not given) | -7.24 |

| Compound | INHIBITION [%] |
| --- | --- |
| CC(C)(C)c1nc(CN2CCC(c3ccnn3CCO)CC2)no1 | -17 |
| CC(CC(=O)c1ccco1)NC(=O)c1ccccn1 (stereo not given) | 42.1 |
| CCc1nnc(Nc2cccc(C3CCN(C(=O)CN(C)C)CC3)n2)s1 | 22 |
| CCC1=NN2C(=N)C(=Cc3cccn3-c3cccc(Cl)c3)C(=O)N=C2S1 | 73.7 |
| C[C@@H]1CN(c2nc(N)nc3c2CCC3)CC[C@@]1(O)C1CCC1 | 83.3 |
| Cc1noc(C)c1CSC1CCCN(c2cnn(C)c2)C1=O (stereo not given) | -41.9 |
| O=C(c1ccncc1)N1CCC2(CC1)CC(Oc1cccnc1)CO2 (stereo not given) | 35.8 |
| Cc1nnc(CN(C)CCc2nc(-c3cccc(Cl)c3)no2)n1C | 34.5 |
| Cc1ccccc1OCC1CCCN(c2cc(N)nc(N)n2)C1 (stereo not given) | 73.8 |
| Cc1ccnc(N2CCCC(c3nncn3C3CC3)C2)n1 (stereo not given) | 46.6 |
| CNS(=O)(=O)Cc1cccc(CNc2ccc(Cl)cn2)c1 | 45.2 |
| COCCCC1CCCN(Cc2c(C)ccc3ncccc23)C1 (stereo not given) | 5.41 |
| COCCNC(=O)Nc1ccc(-n2cncn2)c(F)c1 | 58.2 |
| CCc1ccc(C(=O)N2CCCC3(CCCC(=O)N3C)C2)cc1 (stereo not given) | 30.9 |
| COCCC(=O)N1C[C@@H](c2ccc(F)c(F)c2)[C@@]2(CCCC(=O)N2)C1 | 17.4 |
| NC(=O)C1CCN(CC(=O)N(Cc2ccccc2)Cc2nccs2)CC1 | 2.15 |
| O=c1[nH]c(COc2ccccc2Cl)nc2c1CCNC2 | 2.15 |
| CCN1C(=O)CCC12CCN(S(=O)(=O)c1ccccc1)CC2 | -2.35 |
| O=C(c1cnc2c(cnn2C2CCCC2)c1)N1CCN(CCO)CC1 | 24 |
| O=C(c1cc(-n2cccn2)ccc1Cl)N1CCC(N2CCCC2=O)CC1 | 18.5 |
| CC(C)(C)NCc1ccc(OCc2ccc3c(c2)OCCO3)cc1 | -47.8 |
| CCC(=O)NCC(=O)NCC1CCN(c2cc(Cl)ccc2C)C1 (stereo not given) | 23.73 |
| CCS(=O)(=O)N1CC[C@H](OC)[C@@H]1Cc1ccncc1 | 28.4 |
| Cc1n[nH]c(C)c1CCC(=O)N1CCC(O)(CN2CCN(C)CC2)C1 (stereo not given) | -15.15 |
| Cc1c(NCC(C)(C)C)cccc1C(=O)NCc1ncnn1C | -30.1 |
| CCCn1ncc(C(=O)N(CCOC)Cc2c(C)nn(CC)c2C)c1C | -89.3 |
| COc1ccccc1N1CCC(CNS(=O)(=O)c2cccs2)C1 (stereo not given) | 6.31 |

| Compound | INHIBITION [%] |
| --- | --- |
| O=C(CCc1cccnc1)N(Cc1ccsc1)CC1CCCO1 (stereo not given) | -9.86 |
| CN1CCn2c(-c3cnn(C)c3)cnc2C12CCN(CC1CC1)CC2 | 0.804 |
| O[C@]12CCNC[C@H]1CN(c1ccnc3ccccc13)CC2 | 56.7 |
| CCn1ccc(NC(=O)CCc2c(C)noc2C)n1 | 38.7 |
| COC1C[C@@H]2CN(C(=O)c3cc4cccc(F)c4[nH]3)C[C@@H]2C1 (stereo not given in full) | -14.379 |
| CCOCC1CC2(CCN(C(=O)c3cscn3)CC2)CO1 (stereo not given) | 9.63 |
| CC(C)(C)CN1CC(O)CN(C(=O)c2cccc(C(F)(F)F)c2)CC1=O (stereo not given) | 60.8 |
| O=C(Nc1cccc(Cn2cccn2)c1)N1CCCC(N2CCCC2)C1 (stereo not given) | 16.2 |
| NC(=O)CNC(=O)c1ccc(CNCc2ccc(F)cc2F)cc1 | 54.5 |
| O=C(C1CCCO1)N1CCc2ncnc(NC3CCC3)c2CC1 (stereo not given) | -29.5 |
| N#CC1COCCN1C(=O)c1ccc2[nH]cnc2c1 (stereo not given) | -13.9 |
| COc1ccccc1C1SCC(=O)Nc2c1c(=O)[nH]n2C1CCOCC1 (stereo not given) | 39.3 |
| CC1CCCCN1CCNC(=O)c1ccn(-c2cccc(F)c2)n1 (stereo not given) | 16.8 |
| Cn1cnnc1SCC(=O)N1C[C@@H]2CC[C@H]1CN(Cc1cccnc1)C2 | 6.28 |
| O=C(C1CC1)N1CCC2(CC1)CNCCO2 | 51.2 |
| O=C(c1c2c(NCC3CC3)ncnc2n2ccccc12)N1CCOCC1 | 50.7 |
| O=C(NCc1ccc(CN2CCCC2)cc1)NC1(CO)CCCC1 | 62.8 |
| CC(C)NC(=O)[C@H]1C[C@@H]2[C@@H](C1)OCCN2Cc1ccsc1 | 16.9 |
| CC(C)c1cc(NCC2(CO)CCC2)ncn1 | 66.7 |
| Cc1noc(CNC(=O)N2CCN(c3nc(C)c(C)s3)CC2)n1 | 10.5 |
| CC(C)[C@@H]1CN(c2ccc(F)cn2)C[C@H]1NS(C)(=O)=O | 30.9 |
| Cc1ncsc1C(=O)NC1CCN(Cc2ccc(C(N)=O)cc2)CC1 | -12.2 |
| Cc1nc2sccn2c1CN(CCCN(C)C)Cc1ccco1 | 33.5 |
| Cc1ncccc1NC(=O)[C@@H]1CCO[C@@H]2CCN(c3ccccc3)C[C@@H]21 | 41.4 |
| O=c1[nH]c2c(c(=O)n1C1CCCCC1)CCC2Nc1ccccc1Cl (stereo not given) | 80.5 |
| Cc1ccc(F)c(NC(=O)NCCCn2nc3ccccn3c2=O)c1 | -0.113 |
| O=C(Nc1cccc(OCc2cccc(F)c2)c1)C1COCCO1 (stereo not given) | -47.4 |

| Compound | INHIBITION [%] |
| --- | --- |
| Cc1ccc(S(=O)(=O)N2CCN(C)c3ccncc32)cc1F | 41 |
| CC(=O)N1CCC(n2ccc(-c3cnc(N4CCOCC4)nc3)n2)CC1 | 17.4 |
| CC(=O)NC(C(=O)N1CCn2cncc2C1)C(C)C (stereo not given) | 29.8 |
| Cc1nn(C)c(C)c1-c1cnc(CC2CCNC2)cn1 (stereo not given) | -22.3 |
| COCCNc1cc(-c2cccc(C(=O)O)c2C)c2cc[nH]c2n1 | 58.5 |
| CCCn1ccc2ccc(NC(=O)N(C)CCOC)cc21 | 20.5 |
| CC(=O)N1CC[C@@]2(C(=O)Nc3ccccc3)CCN(S(C)(=O)=O)CC[C@@H]12 | 41.2 |
| COc1ccccc1CCNC(=O)N1CCC(n2cncn2)CC1 | 16.9 |
| O=C(CCn1ccc2cc(Br)ccc21)NCc1ccc(C(=O)O)cc1 | 19 |
| N#Cc1ccccc1CN1CCC2(CC1)CC(c1ccccc1)C(=O)N2 (stereo not given) | 62.8 |
| CNC(=O)CNC1CC2(CCN(c3ncccn3)CC2)c2ccccc21 (stereo not given) | 2.4 |
| CCc1cnc2c(c1Nc1ccncc1)c(=O)n(C)c(=O)n2C | 27.6 |
| COc1ccc2c(c1)C1(CCNCC1)CC2NC1CC1 (stereo not given) | 94.6 |
| Cc1cnn(CC2CCCN2C(=O)c2cc(C)nc3[nH]nc(C)c23)c1 (stereo not given) | -37.7 |
| CCN1CCC2(CCC1=O)CN(C1CCOCC1)CCN2C (stereo not given) | -10.9 |
| Cc1c(C(C)NC(=O)C2CCCCC2)cnn1C (stereo not given) | 8.12 |
| COCCC(Cc1cccc(Br)c1)C(=O)O (stereo not given) | 9 |
| O=C(Nc1nc2c(s1)CN(S(=O)(=O)C1CC1)CC2)c1ccc(=O)[nH]c1 | 31.9 |
| O=C1CC(c2cccs2)Cc2[nH]c(=O)ccc21 (stereo not given) | -32.1 |
| CCS(=O)(=O)NC1CCc2c(ccc(=O)n2CC2CC2)C1 (stereo not given) | 35.7 |
| CCCC(N)CNS(=O)(=O)Cc1cccc(C#N)c1 (stereo not given) | 39.3 |
| CN(Cc1cccnc1)CC1CC12CCN(Cc1nccs1)CC2 (stereo not given) | 45.8 |
| O=C(CCCn1cncn1)NC1(c2ccc(Cl)cc2)CCC1 | 61.3 |
| c1cn(-c2nccnc2C2CCCN(C3CCOCC3)C2)cn1 (stereo not given) | 18.805 |
